An excerpt weighted towards active compounds, which were near 2% of everything screened.
MCL1-BIM inh = inhibitors of MCL1 binding to BIM-BH3, primary screen, biochemical, fluorescence polarization; Induced myeloid leukemia cell differentiation protein Mcl-1 (Homo sapiens), Q07820; GST-MCL1 / FITC-Bim-BH3 fluorescence polarization; inhibition, % at 10.9 µM; 320,000 compounds, 0.68% hits; AID 2057, 2009;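 active = inhibition above the mean inhibition of all tested compounds plus 3 SD, set per campaign, cut at about 40% in these data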;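 also: 0% = DMSO wells and 100% = unlabeled Bim-BH3 peptide control; higher means more loss of mP so more displacement of Bim peptide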
Target sequence (Q07820 whole entry, looked up): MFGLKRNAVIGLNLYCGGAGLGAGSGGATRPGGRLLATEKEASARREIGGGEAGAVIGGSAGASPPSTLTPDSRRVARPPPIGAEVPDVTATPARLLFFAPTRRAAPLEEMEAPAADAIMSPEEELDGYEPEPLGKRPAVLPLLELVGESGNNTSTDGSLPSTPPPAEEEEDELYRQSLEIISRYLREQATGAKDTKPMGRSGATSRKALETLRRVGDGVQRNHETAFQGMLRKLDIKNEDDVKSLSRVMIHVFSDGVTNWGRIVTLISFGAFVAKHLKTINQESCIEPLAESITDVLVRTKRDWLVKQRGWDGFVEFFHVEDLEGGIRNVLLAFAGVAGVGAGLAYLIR
Mcl1 Noxa PPI = Mcl-1/Noxa binding inhibitors, primary screen, biochemical, TR-FRET, 1536-well | Induced myeloid leukemia cell differentiation protein Mcl-1 (Homo sapiens), Q07820 | TR-FRET Mcl-1/Noxa peptide binding, 2 h | inhibition, % at 21.7 µM | 220,000 compounds, 1.5% hits | AID 1022, 2008;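 active = compounds that cut the protein-peptide binding signal by more than 50% relative to plate controls in a single-dose test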;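 also: His-tagged Mcl-1 with rhodamine Noxa BH3 peptide and terbium anti-His antibody; 0% = Mcl-1 plus Noxa peptide wells and 100% = peptide-only wells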
Mcl1 Bid PPI = Mcl-1/Bid binding inhibitors, primary screen, biochemical, TR-FRET, 1536-well; Induced myeloid leukemia cell differentiation protein Mcl-1 (Homo sapiens), Q07820; TR-FRET Mcl-1/Bid-Dy647 peptide binding; inhibition, % at 21.7 µM; 220,000 compounds, 0.97% hits; AID 1021, 2008;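 active = compounds that cut the binding signal by more than half at the single screening dose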;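 also: His-tagged Mcl-1 with europium anti-His antibody binding Bid BH3 peptide; 0% = Mcl-1 plus peptide wells and 100% = peptide-only wells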
Bim-Mcl-1 = inhibitors of Bim peptide binding to Mcl-1, primary screen, biochemical, bead-based flow cytometry, multiplex; Bim peptide-Mcl-1 binding; inhibition, % at 10 µM; 190,000 compounds, 0.1% hits; AID 1009, 2008; in the data active = inhibition above about 40%;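 also: 0% = no compound tracer wells and 100% = peptide blocker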
* hit, by the source's call; / = no result given; ! = not active in a repeat.

SMILES | MCL1-BIM inh | Mcl1 Noxa PPI | Mcl1 Bid PPI | Bim-Mcl-1
CN1CCN(c2ccc(Cl)cc2NC(=O)c2ccc(S(=O)(=O)N(C)C)cc2)CC1 | 0 | 55* | 8 | 0
O=C(NC(=S)Nc1ccc2c(c1)C(=O)c1ccccc1C2=O)c1ccc(F)cc1 | 9 | 51* | 42 | -2
COc1cc(/C=C(/C#N)c2nc(-c3cc4ccccc4oc3=O)cs2)cc([N+](=O)[O-])c1O | / | 98* | 97* | /
Cc1ccc2c(c1)c1c3n2CCCNC3CCC1 (stereo unspecified) | -2 | 2 | 63* | -6
Cc1cccc(NC(=O)C2CCN(c3nc(C)cc(C)n3)CC2)c1 | -1 | -14 | 94* | 3
CCOc1ccc(NC(=O)CN(C)C(=O)CCCOc2ccc(Cl)c(C)c2)cc1OCC | -10 | / | / | /
O=C(NCc1ccccc1)C(c1ccccn1)N(C(=O)c1csnn1)c1ccccc1F (stereo unspecified) | 12 | / | / | /
COc1ccc(C(=O)/C=C/c2ccc(N3CCCCC3)c([N+](=O)[O-])c2)cc1 | -3 | 8 | 100* | -3
CN1C(=O)c2cccc3c(Cl)ccc(c23)C1=O | 10 | 18 | 30 | -2
CCOc1ccc(S(=O)(=O)N(C(=O)c2ccco2)c2cc3sc(=O)oc3c3ccccc23)cc1 | 38 | 24 | -12 | -3
O=C1c2ccccc2C(=O)N1Cc1ccco1 | -2 | 8 | 3 | 4
O=S(=O)(Nc1cc(Sc2ncn[nH]2)c(O)c2ccccc12)c1ccccc1 | / | 83* | 18 | 4
O=C(Nc1ccc(N2CCCC2)cc1)c1ccc(Br)o1 | 6 | 94* | -10 | 3
O=C(CN1CCCCC1)Nc1nnc(-c2ccc([N+](=O)[O-])cc2)s1 | 8 | 69* | -22 | -2
CN(C)C(CNC(=O)c1ccc(S(=O)(=O)Nc2ccccc2F)cc1)c1ccco1 (stereo unspecified) | 18 | / | / | /
O=C1N/C(=N\N=C\c2ccc3ncccc3c2)SC1Cc1ccc(SC(F)F)cc1 (stereo unspecified) | 4 | 13 | 52* | -3
O=C(O)c1ccc(-n2c(=O)c3ccccc3c3ccccc3c2=O)cc1 | -3 | 0 | 7 | 0
CC(=O)c1ccc(S(=O)(=O)Nc2ccc(-c3cn4c(n3)SCC4)cc2)cc1 | -9 | 65* | -30 | 2
CC(C)Cc1nnc(NC(=O)c2cc([N+](=O)[O-])ccc2N2CCOCC2)s1 | -6 | / | / | /
CN(CC(=O)Nc1cccc(F)c1)C(=O)CCNC(=O)c1ccco1 | -15 | / | / | /
Cc1cc(C)c2[nH]c(=O)c(=O)[nH]c2c1 | 2 | 9 | 3 | -1
COCC(C)NC(=O)c1cc2cccc([N+](=O)[O-])c2[nH]1 (stereo unspecified) | 4 | -8 | -12 | /
O=C(Cc1sc(-c2ccccc2Cl)nc1-c1ccccc1)Nc1ccccc1 | 1 | -29 | 84* | 6
Cc1ccc(CNC(=O)CCSCc2ccccc2C)cc1 | 1 | / | / | /
O=C(/C=C/c1cccc(O)c1)c1ccc(N2CCOCC2)cc1 | 1 | 27 | -34 | /
SMILES | MCL1-BIM inh | Mcl1 Noxa PPI | Mcl1 Bid PPI | Bim-Mcl-1
O=C(CSc1nnc2c(n1)[nH]c1ccccc12)Nc1ccc2c(c1)OCO2 | 13 | 83* | 45 | -5
O=C1C2CCCN2C(c2ccco2)N1c1ccc(F)cc1 (stereo unspecified) | 4 | -7 | -12 | -2
CCOc1ccc(NC(=O)c2cc3c(C)nc4ccccc4c3o2)cc1 | 5 | 42 | 52* | 1
O=C(NN1C(=O)C2C(C1=O)C1C=CC2C12CC2)c1ccc(Cl)cc1 (stereo unspecified) | -2 | 32 | 100* | /
O=C(CN(C(=O)CNC(=O)c1ccco1)c1ccc2c(c1)OCO2)NC1CCCCC1 | -4 | 16 | 83* | 1
O=C(CCN1C(=O)/C(=C/c2cccc(Br)c2)SC1=S)NNC(=O)c1cccnc1 | 5 | 46 | 67* | 7
CN(Cc1ccccc1)C(=O)NC1CCCCC1 | -1 | -10 | -6 | /
COc1cc2cccc(OC)c(=O)c2c(OC)c1OC | 2 | 7 | -14 | 4
COc1cc(OC)c(NC(=O)CCCn2c(=O)oc3ccccc32)cc1Cl | -8 | -9 | -32 | 0
COc1cc(/C=C(\C#N)c2nc(-c3cc4ccccc4oc3=O)cs2)ccc1O | 3 | 59* | 64* | -1
Cc1ccc(/C=C2\SC(=S)N(Cc3ccccc3)C2=O)o1 | 16 | 90* | -29 | 6
CCOc1ccc(C(=O)Nc2ccc(N3CCCC3)cc2)cc1 | 0 | 63* | 9 | 1
N[C@@H](Cc1cc(I)c(Oc2ccc(O)c(I)c2)c(I)c1)C(=O)O | 17 | 105*! | 66*! | 0
COc1cccc(NC(=O)[C@@H]2CCC(=O)N2C2OC(=O)c3ccccc32)c1 (stereo partly specified) | 5 | / | / | /
CCOC(=O)Cc1csc(NC(=O)c2sc3nc4c(C)cc(C)cc4cc3c2N)n1 | -4 | 64* | 27 | -4
Cc1cccc(N(C(=O)CCC(=O)Nc2cc(C)on2)C(C(=O)NC2CCCC2)c2ccccc2)c1 (stereo unspecified) | 2 | / | / | /
CCN(CC)c1ccc(/C=C(\C#N)C(=O)c2ccc(Br)cc2)cc1 | 45* | -15 | -11 | /
CCc1nc(N)c(C#N)c(-c2ccc(OC)c(OC)c2)c1C | -9 | 1 | 2 | 0
CCN(CC(=O)NC1CCS(=O)(=O)C1)S(=O)(=O)c1ccccc1Cl (stereo unspecified) | -5 | / | / | /
O=C(NCc1cccnc1)/C(=C/c1ccc(-c2ccc(Cl)cc2)o1)S(=O)(=O)c1ccccc1 | 6 | 20 | 31 | -2
CCOC(=O)c1sc(NC(=O)CSc2nnc(-c3ccco3)n2CC)c(C(=O)OCC)c1C | 9 | 64* | 6 | -3
O=C(Oc1ccc(OC(=O)c2ccncc2)cc1)c1ccncc1 | -1 | / | / | /
COc1ccc(C)cc1S(=O)(=O)N(C)CC(=O)NCc1ccco1 | 8 | 12 | 94* | 1
CC(=O)Nc1cccc(C(=O)N/N=C/c2c[nH]c3ccccc23)c1 | 0 | / | / | /
COc1ccccc1NS(=O)(=O)c1cccc(NC(=O)C2CC2)c1 | -5 | / | / | /
SMILES | MCL1-BIM inh | Mcl1 Noxa PPI | Mcl1 Bid PPI | Bim-Mcl-1
CN1C(=O)C(=C2CCCCCC2)SC1=S | 9 | 4 | -42 | -1
Cc1ccnc(NC(c2ccncc2)c2c(C)[nH]c3ccccc23)c1 (stereo unspecified) | 8 | 35 | 51* | -4
Cc1c(NC(=O)Oc2ccccc2)sc(=S)n1C | 10 | 14 | 3 | 0
O=c1[nH]c(/C=C/c2ccccn2)nc2ccccc12 | 2 | / | / | /
COc1cccc(/C=N/NC(=O)C(=O)N/N=C/c2cccc(OC)c2O)c1O | / | 59* | -71 | 3
CCOc1cc(C2C3=C(CCCC3=O)NC3=C2C(=O)CCC3)cc(Cl)c1O | 8 | 37 | -25 | -3
CCOc1cc(/C=C(/C#N)c2nc3ccccc3[nH]2)ccc1OCc1ccc(C(=O)O)o1 | -7 | 52* | -18 | 7
COc1ccc(CN2C(=O)/C(=C/c3ccc(-c4ccc(Cl)c(C(=O)O)c4)o3)SC2=S)cc1 | / | 92* | 99* | 13
CCCSc1cc(NCCOC(=O)CCC)c([N+](=O)[O-])c2nonc12 | 4 | 8 | -10 | 0
